Measured values: PubChem BioAssay (NCI)
The panel holds about 79,000 compounds, 15% with a hit somewhere; the sample as a whole holds those more often. A number with no mark means an inactive call. The source made the active and inactive calls. Rule as the data show it: active = growth inhibition above about 70%; inactive = the rest.

Test: NCI Yeast Anticancer Drug Screen. Data for the mlh1 rad18 strain (AID 175)
Settings: S. cerevisiae mlh1 rad18 strain growth inhibition, hits give high values
Method: Growth inhibition of yeast strains with defined genetic alterations is measured as a screen for potential anti-cancer activity. Selected strains with alterations in DNA damage repair or cell cycle control were exposed to compounds and growth inhibition was measured relative to vehicle treated controls. The strain used in this assay is mlh1 rad18

[1] = at 5.0 µM (retest, dose inferred, filed as 0.5)
[2] = at 50.0 µM (retest, dose inferred, filed as 5.0)

| SMILES | growth inhibition [1] | growth inhibition [2] | growth inhibition (at 50.0 µM) |
| --- | --- | --- | --- |
| Cc1c(-c2ccccc2)[nH]c2ccccc12 | 38% | 96% (active) | 91.2% (active) |
| S=c1cn[nH]c2ccc(Br)cc12 | -109% | 75% (active) | 85.6% (active) |
| CCCCC(=O)c1c(O)nc2sccn2c1=O | 63% | 95% (active) | 83.4% (active) |
| c1ccc(N2N=C3N(c4ccccc4)C2N3c2ccccc2)cc1 | 38% | 99% (active) | 77.5% (active) |
| COc1cc(N)ccc1Nc1c2ccccc2nc2ccccc12 | 81% (active) | 94% (active) | 65.7% |
| NC(N)=N/N=C/c1cc(Cl)cc(Cl)c1O | 55% | 97% (active) | 58.2% |
| CO[C@@]12[C@H](COC(N)=O)C3=C(C(=O)C(C)=C(N)C3=O)N1C[C@@H]1N[C@@H]12 | 72% (active) | 92% (active) | 71.7% (active) |
| CN(N=O)c1ccc(/C=C/c2ccnc3ccccc23)cc1 | 3% | 68% | 78.6% (active) |
| COc1cccc(C(c2cc3c(cc2O)OCO3)N2CCOCC2)c1OC (configuration not stated) | 19% | 71% (active) | 9.25% |
| CCC(c1ccc(O)cc1)C(CC)c1ccc(OCCN)cc1 (configuration not stated) | 12% | 87% (active) | 14.6% |
| CC(=O)CC(=O)/C=C/c1cccs1 | 100% (active) | 100% (active) | 64.8% |
| O=C(O)c1[nH]c(=O)c2ccccc2c1Nc1ccccc1 | -14% | -8% | 7.5% |
| CCCCCCCCCCCCCC(=O)OC(C)CCC1CCCO1 (configuration not stated) | -2% | 37% | 20.8% |
| O=Nc1ccc(Nc2ccccc2)cc1 | 26% | 93% (active) | 89.5% (active) |
